# Assay outcomes: PubChem, several laboratories
# Sampled rows, rich in hits. Any-hit rate of the full collection: about 10%.
# L major viab: inhibitors of Leishmania major promastigote growth | Leishmania major promastigotes, resazurin fluorescence viability | inhibition, % at 10 µM | actives 9% (n = 200,000) | AID 1063; in the data active means inhibition above about 50%;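 further: promastigotes grown with compound for 44 hours at 28 °C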
# ROMK primary: modulates human ROMK potassium channel activity | actives 2% (n = 130,000) | B-score at 10 µM | AID 1918 | Tet-inducible ROMK, thallium flux fluorescence; actives lie on both sides;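 active means signal ratio slope over the read window, or its plate-corrected B-score, at least 3 SD from the plate mean, either direction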;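 further: B-score of the F/F0 ratio slope over 7 to 12 s after thallium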
# Target sequence (P48048 whole entry, looked up): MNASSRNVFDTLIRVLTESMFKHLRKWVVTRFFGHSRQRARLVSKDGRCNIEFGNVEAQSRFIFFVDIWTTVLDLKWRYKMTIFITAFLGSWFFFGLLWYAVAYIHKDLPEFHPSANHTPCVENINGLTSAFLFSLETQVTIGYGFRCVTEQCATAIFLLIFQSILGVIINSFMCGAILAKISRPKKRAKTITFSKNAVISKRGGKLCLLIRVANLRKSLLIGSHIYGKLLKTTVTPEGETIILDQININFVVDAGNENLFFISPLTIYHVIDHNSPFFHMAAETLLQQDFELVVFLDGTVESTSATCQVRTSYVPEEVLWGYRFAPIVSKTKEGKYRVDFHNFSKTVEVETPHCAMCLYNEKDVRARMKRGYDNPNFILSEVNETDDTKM
# Insulin prom inh: TRM-6 insulin promoter activity inhibition | AID 1273 | TRM-6 cells (human fetal islet line), insulin promoter-eGFP reporter, imaging; reporter expression induced with tamoxifen | actives 0.9% (n = 130,000) | inhibition, % at 2 µM;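 active means inhibition above the mean plus 3 SD, with well images judged a real hit on visual review, cut at about 60% in these data, passing the limit was not always enough; inconclusive means inhibition over the cutoff but images rejected on review; inactive means inhibition not above the cutoff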
# PTEN del growth: growth suppressors of cells with PTEN tumor suppressor deletion. HCT116 PTEN-null viability, CellTiter-Glo, 60 h; hits give low values. actives 1.2% (n = 140,000). viability, % at 10 µM;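 active means viability at or below a set limit, 4 SD under the median of all tested compounds, cut at about 3.7% in these data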;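 further: PTEN knockout HCT116 line with beta catenin targeted HCT116 as companion control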
# HCT116 bCat-KO: beta-catenin-lacking colon tumor cell growth suppression; viability, % at 10 µM; HCT116 beta-catenin knockout viability, CellTiter-Glo, 60 h; hits give low values; AID 818; actives 1.5% (n = 140,000);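 active means viability at or under a set limit, the compound median less 4 SD, cut at about 6% in these data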;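 further: 0% = Hyamine 1622 control at 20 µM and 100% = untreated cell control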
# p97 ATPase inh: blocks human p97 ATPase activity | P55072 | recombinant p97 ATPase, Kinase-Glo ATP luminescence, 3 h | inhibition, % at 8 µM | actives 0.42% (n = 220,000) | AID 1481; in the data active means inhibition above about 15%;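 further: 0% = DMSO vehicle and 100% = wells lacking enzyme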
# ROMK retest: confirmation of human ROMK potassium channel modulators; shares compounds with ROMK primary; ROMK thallium flux, fluorescence ratio; hits give low values; normalized thallium flux (F/F0 slope) at 10 µM; actives 54% (n = 3,000); AID 1917;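 active means Flux at 10 µM at least 3 SD below or above vehicle control mean in one or both replicates; inconclusive means no clear call, values can overlap the other calls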
# * marks the source's active call; other numbers are inactive results; ? = inconclusive; nt = no result given.
SMILES,L major viab,ROMK primary,Insulin prom inh,PTEN del growth,HCT116 bCat-KO,p97 ATPase inh,ROMK retest
CCN1C(=O)S/C(=C/c2c(OCc3ccc(C(=O)O)cc3)ccc3ccccc23)C1=O,2,3.9*,-167,85,82,-1,0.091
Cc1cc2oc(=O)cc(Cn3ccnc3)c2cc1C,-9,-6.3*,-40,113,103,2,0.077
CC1CC(CCN)(c2ccccc2)C(C)CN1C (centres undefined),nt,nt,nt,nt,nt,8,nt
OCCC1CN(Cc2nc3ccccc3s2)CCN1C1CCCCC1 (centres undefined),18,0.23,nt,nt,nt,0,nt
O=C(Cc1ccccc1)NCc1ccc(-n2cccc2)cc1,-2,2.5*,nt,nt,nt,-7,0.089
O=C(Nc1ccc(S(=O)(=O)N2CCCCC2)cc1)c1ccc(CN2CCOCC2)cc1,13,nt,?,10,5.9*,-3,0.059*
C=CCOC(=O)/C=C/C(=O)NC(N)=O,nt,-2.1,nt,nt,nt,-3,nt
O=C1N(Cc2cccc(Cl)c2)C[C@@H]2C[C@@H](c3cccn3-c3cccnc3)N3CCC[C@@]123,6,-2.7*,17,nt,nt,1,0.061*
COc1ccccc1-n1c(CNC(=O)c2ccco2)nnc1SCC(=O)Nc1ccc(F)cc1,-3,nt,-35,97,102,2,nt
CCOC(=O)c1ccc(N2C(=O)c3n[nH]c(C)c3C2c2ccco2)cc1 (centres undefined),12,nt,-9,102,95,0,nt
CCc1nc2c(c(=O)c3ccccc3n2C)c(=O)n1CCc1ccc(OC)cc1,22,nt,nt,31,34,7,nt
Cn1cnnc1Sc1cc(N2CCN(S(=O)(=O)c3ccccc3)CC2)ccc1[N+](=O)[O-],4,0.49,-33,78,73,-7,nt
O=C(c1ccc(Cl)nc1)N1CCN(S(=O)(=O)c2ccc(Cl)cc2)CC1,3,-0.32,nt,nt,nt,2,nt
COc1cccc(/C=C/C(=C2/C(=O)N(c3ccccc3)N=C2C)c2ccc(C)cc2)c1OC,28,nt,9,48,49,3,nt
O=C(Nc1ccc2c(c1)OCO2)c1cc(-c2ccncc2)nc2ccccc12,3,nt,14,nt,nt,6,0.068*
O=C(Cn1c(=O)c2c(ncn2Cc2ccccc2)n(Cc2ccccc2)c1=O)NC1CC1,-4,nt,-15,98,97,3,nt
COc1ccc(N2CCN(C(=O)CSc3ccccc3)CC2)cc1,-2,nt,19,81,89,-10,nt
COc1cc(SC)ccc1C(=O)Nc1ccc(Br)cn1,nt,nt,nt,nt,nt,-4,nt
CCc1ccccc1NS(=O)(=O)c1ccc(SC)cc1,12,-1.6*,nt,77,85,-5,0.065*
COc1ccc(OC)c(C2NC(=S)NC3=C2N2CCC3CC2)c1 (centres undefined),-1,3*,nt,nt,nt,0,0.074
Cc1ccc(NC(=O)COc2ccccc2CNC(C)(C)CC(C)(C)C)cc1,100*,-3.6*,-46,1.8*,1.4*,4,0.05*
Cc1onc(-c2ccccc2Cl)c1C(=O)N1CCCCC1C(=O)O (centres undefined),-2,nt,nt,104,102,4,nt
Cn1c(=O)c2[nH]c(-c3ccccc3Cl)c(O)c2n(C)c1=O,4,-3.9*,64*,95,88,5,0.063*
COc1ccc(Nc2nc3ccccc3c(=O)[nH]2)cc1,nt,-0.86,nt,nt,nt,7,nt
Cc1ccc(N=N/C(=C\O)C(=O)c2ccncc2)cc1,-5,0.038,-17,95,89,1,nt
SMILES,L major viab,ROMK primary,Insulin prom inh,PTEN del growth,HCT116 bCat-KO,p97 ATPase inh,ROMK retest
CCCCCC(=O)Nc1ccc(-c2csc(N)n2)cc1,12,0.079,nt,nt,nt,4,nt
Cc1ccc(S(=O)(=O)NC(=O)NCc2ccc3c(c2)OCO3)cc1,-6,1.5,71,112,104,6,0.074
COc1ccc(CCNC(=O)c2ccc(CN3CCC(Cc4ccccc4)CC3)cc2)cc1OC,5,nt,33,30,31,2,nt
O=C(c1ccc2c(c1)N(Cc1ccccc1)CCS2)N1CCCCC1,13,nt,nt,80,79,-6,nt
CNc1nc(Cl)nc(Nc2ccccc2)n1,-2,0.0096,nt,nt,nt,2,nt
Cc1cc(/C=N/NC(=O)C(O)(c2ccccc2)c2ccccc2)c(C)n1-c1ccccc1,-3,2.7*,-7,81,91,7,0.097*
COc1ccc2ncc(S(=O)(=O)c3ccccc3)c(N3CCC4(CC3)OCCO4)c2c1,6,nt,-48,72,72,6,nt
COc1ccc(-n2c(C)nc3cc(C(=O)NCc4ccc5c(c4)OCO5)ccc32)cc1,83*,4.2*,32,96,88,3,0.092
COc1ccc(NC(=O)c2cccs2)cc1,2,nt,-225,74,78,-6,nt
O=C(NNS(=O)(=O)c1ccc2ccccc2c1)C1CCN(Cc2ccccc2)CC1,42,nt,25,91,83,-2,nt
CCOC(=O)CCNCc1ccc(F)cc1,-4,0.21,nt,nt,nt,1,nt
CCOc1ccc(S(=O)(=O)N2CCN(c3ccc(OC)cc3)CC2)c2cccnc12,16,0.55,-64,95,82,-5,nt
Cc1cc(C)c(C(=O)CN2C(=O)NC3(CCCCCC3)C2=O)cc1C,11,0.037,nt,nt,nt,-8,nt
CC(C)OC(=O)C[N+](C)(C)CCN1C(=O)C2C(c3ccccc3)C=CC(c3ccccc3)C2C1=O (centres undefined),1,-3.3*,nt,nt,nt,8,?
Cn1c(=O)c2c(ncn2CC(=O)N/N=C/C=C/c2ccccc2)n(C)c1=O,-6,nt,nt,83,85,3,nt
CC(=O)c1c(C)[nH]c(C(=O)Nc2nc(C)cs2)c1C,3,2.8*,18,nt,nt,4,0.086
COc1ccccc1NC(=O)CCN1C(=O)c2ccccc2S1(=O)=O,-6,-0.26,nt,nt,nt,2,nt
CCCCn1c(Oc2ccc(C(=O)OC)cc2)nc2c1c(=O)n(C)c(=O)n2C,-8,-3.7*,52,89,89,-3,0.06*
Cc1ccc(C(C)C)c(OCC(=O)Nc2ccccc2N2CCN(C)CC2)c1,60*,-2.9*,-62,17,12,0,0.066*
Brc1ccc(NC2=Nc3ccccc3CC2)cc1,41,nt,-22,74,63,2,0.08
Oc1cc(Br)ccc1C=Nc1ccc(N2CCCCC2)cc1,nt,nt,nt,nt,nt,7,0.046*
C=CCN1C(c2ccc(Br)cc2)=CS/C1=C(/C#N)c1nnc(N2CCOCC2)n1-c1ccccc1,56*,-3.9*,-39,46,55,6,0.057*
O=C(Nc1cc2c(cc1Br)OCCO2)c1cccs1,10,-0.97,-3,87,97,-3,nt
Cc1nn(-c2ccccc2)c(N2CCCC2)c1/C=N/NC(=O)c1cccc(S(=O)(=O)Nc2ccc(Cl)cc2)c1,52*,nt,-44,71,82,4,0.087
CCOc1cc(CNCCCN2CCOCC2)cc(Br)c1OCc1ccccc1Cl,101*,-1.6*,-114,nt,nt,-1,?
O=C(O)c1cccc(NC2=C(Cl)C(=O)c3ccccc3C2=O)c1,66*,-1.9,9,nt,nt,3,0.056*
